Screening results from PubChem.
An excerpt weighted towards active compounds, which were near 4.8% of everything screened.
hcDAF12 agonist = H. contortus DAF-12 nuclear receptor activators, primary screen, cell-based, luminescence, HEK293, lit1-tk-luc reporter; HEK293 hcDAF-12 lit1-tk-luc reporter; 0% DMSO, 100% Δ7-dafachronic acid; activation, % at 6.8 µM; 1.4% of 370,000 active; AID 652067, 2013;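 active = activation above the mean of all tested compounds plus 3 SD, cut at about 5.5% in these data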;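 also: 100% = response to 3 µM Δ7-dafachronic acid high control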
DAX1 inh-1 = DAX1 (NR0B1) inhibitors on StAR promoter, primary screen, cell-based, luminescence, SF-1 (NR5A1), full-length DAX-1; HEK293T StAR-luciferase reporter, SF-1/DAX-1 repression relief; inhibition, % at 6.8 µM; 1.1% of 370,000 active;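 active = inhibition above the mean over all tested compounds plus 3 SD, cut at about 3.6% in these data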;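 also: 0% = DAX-1 cells with DMSO and 100% = cells lacking DAX-1 with DMSO; higher inhibition means more luminescence from relief of DAX-1 repression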
hgDAF12 agonist = H. glycines DAF-12 receptor agonists, primary screen, cell-based, luminescence, HEK293, GAL4 fusion, UAS-luciferase | Nuclear hormone receptor DAF-12 (Heterodera glycines), GAL4 fusion | HEK293 GAL4-hgDAF12 UAS-luciferase reporter, agonist luminescence; normalized to butyrate control | activation, % at 6.8 µM | 1.8% of 370,000 active | AID 687014, 2013;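 active = activation above a cutoff set at the mean of all screened compounds plus 3 SD, cut at about 10% in these data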;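 also: 0% = DMSO wells and 100% = sodium butyrate wells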
DAX1 inh-2 = DAX1 (NR0B1) inhibitors, primary screen, cell-based, HEK293, Gal4-DAX1, luciferase luminescence | Nuclear receptor subfamily 0 group B member 1 (Homo sapiens), P51843 | HEK293 Gal4-DAX1 luciferase reporter | inhibition, % at 6.75 µM | 0.99% of 340,000 active;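 active = inhibition above the mean over all tested compounds plus 3 SD, cut at about 4.2% in these data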;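 also: 0% = DAX1-transfected cells with DMSO and 100% = empty-vector control cells with DMSO; inhibition shows as a rise in luminescence from relieved DAX1 repression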
Target sequence (P51843 207-470 limits assumed): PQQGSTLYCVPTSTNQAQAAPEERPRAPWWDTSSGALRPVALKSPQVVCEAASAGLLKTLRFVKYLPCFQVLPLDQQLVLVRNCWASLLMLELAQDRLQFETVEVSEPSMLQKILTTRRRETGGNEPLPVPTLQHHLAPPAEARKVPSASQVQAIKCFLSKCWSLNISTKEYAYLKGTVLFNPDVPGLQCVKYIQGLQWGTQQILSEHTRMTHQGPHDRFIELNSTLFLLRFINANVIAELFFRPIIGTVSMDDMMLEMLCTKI
SMARCA2 activ = SMARCA2 (BRM) function activators, primary screen, cell-based, luminescence, high throughput; MG213 cells, MMTV-luciferase reporter, dexamethasone, overnight; activation, % at 9.1 µM; 1% of 370,000 active; AID 652017, 2013; in the data active = activation above about 7.8%;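 also: 0% = vehicle wells and 100% = reference activator wells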
ssDAF12 agonist = S. stercoralis DAF-12 nuclear receptor activators, primary screen, cell-based, luminescence, HEK293, GRIP1 co-expression, lit1-tk-luc; activation, % at 6.8 µM; Nuclear hormone receptor DAF-12 (Strongyloides stercoralis); HEK293 ssDAF-12/GRIP1 lit1-tk-luc reporter; % of 3 µM dafachronic acid response; 1% of 370,000 active;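 active = activation above the mean over all tested compounds plus 3 SD, cut at about 0.9% in these data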;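 also: 0% = DMSO-only wells and 100% = 3 µM delta7-dafachronic acid wells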
SMARCA2 conf = SMARCA2 (BRM) function activators, confirmation, cell-based, luminescence, triplicate; shares compounds with SMARCA2 activ; MG213 cells, MMTV-luciferase with dexamethasone, overnight; MG213 cells expressing E1A, Rb sequestered; DMSO wells 0%, reference activator 100%; activation, % at 9.1 µM; 30% of 3,500 active; AID 652260, 2013;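 active = activation above its plate's cutoff, the mean activation of tested wells plus 3 SD, cut at about 7.9% in these data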
VP16 Luc act = GAL4-VP16 luciferase reporter activation, counter-screen for SMARCA2 (BRM) activator project, cell-based, pG5luc, luminescence, high throughput | shares compounds with SMARCA2 activ | HEK293 GAL4-VP16 pG5luc reporter; scaled: DMSO wells 0%, SAHA wells 100% | activation, % at 9.1 µM | 41% of 3,500 active | AID 686939, 2013;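 active = activation above the solvent-only control well mean plus 3 SD, averaged across control plates, cut at about 5.2% in these data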
* hit, by the source's call; nt = no result given.

SMILES	hcDAF12 agonist	DAX1 inh-1	hgDAF12 agonist	DAX1 inh-2	SMARCA2 activ	ssDAF12 agonist	SMARCA2 conf	VP16 Luc act
Cc1ccc(-c2nnc(N)o2)cc1	1	2	2	0	0	-1	nt	nt
Cc1ccc([N+](=O)[O-])cc1-c1ccc(/C=C(\C#N)c2[nH]nc(N)c2C#N)o1	0	0	3	0	9.5*	-1	1	12*
Cc1ccc(CNC(=O)Nc2ccccc2)cc1	4	2	5	0	8.7*	0	5	11*
Cc1c(C(=O)N2CCc3ccccc3C2)sc2nc(-c3ccccc3)cn12	-1	0	1	-1	0	-1	nt	nt
Cc1ccc(C=C2C=C(c3ccccc3)OC2=O)cc1	1	2	3	1	8.6*	0	0	6.1*
Cc1cc(NC(=O)COC(=O)c2ccccc2Cl)no1	-2	-1	-1	0	-2	-1	nt	nt
CCN1CCN(c2ccc(S(=O)(=O)N3CCCCC3)cc2NC(=O)/C=C/c2ccc([N+](=O)[O-])cc2)CC1	0	-4	-2	0	15*	0	23*	0
Cc1ccc(-n2c(SCC(=O)N/N=C/C=C\c3ccco3)nnc2-c2ccccc2)cc1	-2	-1	-1	nt	-4	-1	nt	nt
CNc1nnc(-c2cc3cc(Cl)ccc3oc2=O)s1	0	1	3	2	9.7*	-1	10*	11*
Cn1c(N)c(C(=O)CCl)c(=O)n(Cc2ccccc2)c1=O	-2	0	0	0	0	-1	nt	nt
COc1cc(/C=C/C(=O)OCC(=O)Nc2ccc(Cl)cn2)ccc1O	0	1	1	0	10*	-1	4	1
CC(C)(C)c1ccc(-c2nc3cc(N)ccc3o2)cc1	4	1	8	0	-1	-1	nt	nt
CCOc1cccc(C(=O)Nc2ccc(N3CCCC3)cc2)c1	4	0	3	-1	1	-1	nt	nt
COc1ccc(NC(=O)c2cnc3sccn3c2=O)cc1	5	2	8	0	8.3*	0.9*	8	5.2*
Cc1cccc(-c2cccc3c4c([nH]c23)[C@@H]2C[C@H](N(C)C(=O)Nc3ccccc3)[C@H]([C@H](C)O)C(=O)N2CC4)c1	-3	-1	0	nt	9.2*	-1	-4	-1
COCCN1C(=O)C2=C(C1=O)C1N(C)c3ccccc3[C@@]13C[C@@H](CO)N(C(=O)CCC(=O)OC)C3=N2 (some centres not stated)	1	0	-1	nt	-2	-1	nt	nt
CCOC(=O)CC[C@@]1(C(=O)OCC)C[C@@H](CC(=O)NCC23CC4CC(CC(C4)C2)C3)C(=O)N2CCCC=C21	-2	-2	-1	nt	-1	-2	nt	nt
O=C(c1ccco1)N1CCN(c2ccc(F)cc2)CC1	1	2	4	-1	18*	-2	2	5.8*
O=C(NCc1ccc(F)cc1)Nc1ccccc1	1	2	9	1	0	0	nt	nt
